RecA intein inh: Mtb RecA intein splicing inhibition; inhibition, % (concentration not given with the values); P9WHJ3; cell-free RecA intein splicing, fluorescence; 290,000 tested, 0.75% active; in the data active = inhibition above about 30%; inconclusive = no clear call, values can overlap the other calls;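 note: 0% = vehicle wells and 100% = reference inhibitor control wells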
GDH-TPI inh: counter-screen for M. tuberculosis FBA inhibitors: GDH-TPI coupled enzymes. GDH-TPI coupled enzyme counterscreen, NADH absorbance. inhibition, % at 4.8 µM. 360,000 tested, 1.2% active. AID 588335; in the data active = inhibition above about 30%;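 note: 0% = DMSO wells and 100% = wells lacking the enzyme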
Rv3671c protease: inhibits the M. tuberculosis serine protease Rv3671c | P9WHR9 | inhibition, % at 5.96 µM | AID 2606 | 320,000 tested, 0.048% active; in the data active = inhibition above about 38%;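 note: extracellular domain of Rv3671c used as enzyme; 0% = enzyme with DMSO and 100% = no enzyme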
BH1578 lux ind: inducers of Vibrio cholerae quorum light production without autoinducers | activation, % at 18.7 µM | 350,000 tested, 0.16% active | V. cholerae BH1578 lux reporter, luminescence, 6 h; in the data active = activation mostly above about 9.7%, no sharp cut-off; inconclusive = no clear call, values can overlap the other calls; inactive = mostly below about 3.7%
UGM FP inh: blocks M. tuberculosis UGM enzyme; purified UGM, fluorescence polarization probe displacement; 320,000 tested, 0.06% active; inhibition, % at 10 µM; P9WIQ1; in the data active = inhibition above about 10%, passing the limit was not always enough; inconclusive = no clear call, values can overlap the other calls
FBA Mtb inh: inhibitors of M. tuberculosis fructose-bisphosphate aldolase | P9WQA3 | purified M. tuberculosis FBA, fluorescence read-out | AID 588726 | 360,000 tested, 2.3% active | inhibition, % at 1 µM; in the data active = inhibition above about 27%;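 note: 0% = vehicle and 100% = reference inhibitor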
Target sequence (P9WQA3 whole entry, looked up): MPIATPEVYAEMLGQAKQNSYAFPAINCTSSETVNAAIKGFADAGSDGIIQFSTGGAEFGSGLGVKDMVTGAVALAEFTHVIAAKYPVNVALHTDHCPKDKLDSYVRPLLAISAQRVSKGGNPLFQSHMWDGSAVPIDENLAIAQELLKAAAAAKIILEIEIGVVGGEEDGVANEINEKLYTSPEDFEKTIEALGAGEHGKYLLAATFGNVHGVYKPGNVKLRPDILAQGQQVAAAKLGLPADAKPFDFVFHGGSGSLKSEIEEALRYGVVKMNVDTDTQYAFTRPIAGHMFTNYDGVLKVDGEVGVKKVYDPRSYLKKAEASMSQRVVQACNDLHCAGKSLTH
Starred values were filed as active, the others as inactive; i = inactive; ? = inconclusive; nt = no result given; + = active, no number. Hits are enriched below; roughly 4.1% of the tested compounds scored in any of these assays.

SMILES | RecA intein inh | GDH-TPI inh | Rv3671c protease | BH1578 lux ind | UGM FP inh | FBA Mtb inh
O=c1[nH]c2ccc(Cl)cc2c(O)c1-c1ccccc1 | -1.6 | -4.2 | 0.2 | -3.3 | 3.7 | 34.4*
Cc1ccc(-c2cnc(C(O)c3c(C)cccc3C)[nH]2)cc1 (configuration not stated) | nt | 5.4 | nt | i | nt | 1.4
Cc1noc(C)c1NC(=O)N(C)C[C@H]1Oc2ccc(NC(=O)C3CCCCC3)cc2C(=O)N([C@H](C)CO)C[C@@H]1C | nt | -15.0 | 0.7 | i | -1.9 | -0.8
O=C(NCCNC(=O)c1ccccc1F)c1ccccn1 | -5.3 | -7.5 | -5.3 | -4.5 | -1.4 | 1.1
Cn1c(CC(=O)Nc2ccc(Cl)c(Cl)c2)n[nH]c1=S | 3.7 | -1.2 | 1.1 | i | 0.5 | 55.4*
CN1C(C(=O)Nc2ccccn2)=C(O)c2ccccc2S1(=O)=O | 1.1 | 33.3* | 1.8 | i | -0.6 | -2.2
COc1ccccc1C(c1nnnn1CCc1ccccc1)N1CCN(c2ccccc2)CC1 (configuration not stated) | 9.8 | -4.9 | -9.3 | i | 0.4 | 2.1
NC(=O)Nc1ccc(C(=O)OCC(=O)N2CCCC2=O)cc1 | nt | 5.6 | -2.0 | i | -0.7 | 0.6
CC1(C)CC(=O)C=C(NNC(=O)c2ccccc2O)C1 | -9.2 | 40.1* | -1.3 | -1.8 | 3.9 | -0.3
O=C(NCc1cccs1)c1ccc2sc(COCCO)nc2c1 | nt | 5.4 | nt | -0.4 | nt | 0.1
Cc1ccc(F)cc1NC(=O)CSCc1nc2sc(C)c(C)c2c(=O)[nH]1 | -1.1 | 0.0 | -4.0 | i | 0.8 | -2.1
O=C1c2ccccc2C(=O)c2cc(S(=O)(=O)Nc3ccccc3)ccc21 | 32.4* | 8.7 | 12.6 | i | -1.0 | -2.4
O=C(O)c1cc(N/N=C/c2ccc3c(c2)OCO3)ccc1Cl | nt | 22.6 | 11.1 | -0.3 | 0.5 | 5.2
CCOc1ccc2c(C)c(Cl)c(=O)oc2c1 | 0.3 | 12.2 | 4.8 | 0.6 | 4.0 | +
C[C@H](CO)N1C[C@H](C)[C@@H](CN(C)S(=O)(=O)c2ccc3c(c2)OCCCO3)OCc2cn(nn2)CCCC1=O | nt | -3.1 | nt | i | nt | 0.2
O=C(Nc1ccccc1C(=O)NCc1ccccc1)c1ccccc1 | 2.7 | -6.8 | -7.6 | -0.4 | -2.4 | 2.8
COc1ccc(/C=C2\Sc3ccc(C(=O)NCc4cccnc4)cc3N(C)C2=O)cc1OC | -0.9 | 34.6* | -6.2 | -0.4 | 2.8 | 0.5
CCN(CC)Cc1c(O)ccc2c(C)c(CC(=O)OC)c(=O)oc12 | -135.8 | 23.7 | -2.0 | -0.4 | -1.9 | +
Cc1ccccc1N1C(=O)C(Cl)=C(N2CCCCCC2)C1=O | 8.2 | -1.9 | -11.3 | -0.5 | -3.0 | -7.0
COc1ccc2cc(C(=O)NCCCN3CCCC3=O)[nH]c2c1 | -0.6 | 11.6 | -1.5 | -3.1 | 0.9 | 11.8
CN1CCN(c2ncnc3c2[nH]c2ccc(F)cc23)CC1 | nt | 8.7 | 4.2 | i | -1.3 | 25.8
Cc1ccc(CNC(=O)c2ccc(NC(=O)C3=CSCCO3)cc2)cc1 | -1.1 | 1.6 | -10.0 | -0.3 | -0.6 | 0.8
O=C(N/C(=C\c1ccc(Br)cc1)c1nc2ccccc2[nH]1)c1ccco1 | 0.8 | 47.2* | 8.4 | -5.0 | 0.9 | 2.4
COc1ccc(C2CC(c3cccc(F)c3)=NN2c2ccc(S(N)(=O)=O)cc2)cc1 (configuration not stated) | nt | 24.0 | nt | i | nt | +
CCCc1cc(=O)oc2cc(O[C@@H]3O[C@H](CO)[C@@H](O)[C@H](O)[C@H]3O)ccc12 | -0.1 | 0.7 | -4.0 | 0.1 | 2.5 | 7.1
SMILES | RecA intein inh | GDH-TPI inh | Rv3671c protease | BH1578 lux ind | UGM FP inh | FBA Mtb inh
Cc1[nH]n(-c2cccc3ccccc23)c(=O)c1/C=N/NC(=O)c1cccc([N+](=O)[O-])c1 | 10.0 | 27.6 | -5.6 | -0.4 | 4.9 | -6.0
O=C(CC1CCCCC1)NCC1CCCO1 (configuration not stated) | -0.9 | 0.9 | -7.2 | 16.7* | 5.1 | -0.6
CC(/C=N/Nc1nnc(C)c(=O)[nH]1)=C\c1ccccc1 | -0.9 | 31.8* | -7.0 | -0.4 | -0.3 | -2.6
CCCN(CCC)C(=O)c1cc2c(=O)[nH]c3ccc(C)cc3c2s1 | 0.4 | 3.5 | -3.3 | -0.4 | -1.2 | 4.8
CCOc1ccc(/C=N/Nc2ccccn2)cc1OC | -0.7 | 18.5 | 8.4 | -0.7 | 0.8 | -13.2
N=c1c(C(=O)NCC2CCCO2)cc2c(=O)n3ccccc3nc2n1Cc1ccc(F)cc1 (configuration not stated) | i | 0.0 | -2.3 | 0.9 | 2.5 | +
CCC(=O)Oc1ccc(C(=O)Nc2cccc(C(=O)c3ccccc3)c2)cc1 | 35.9* | -5.3 | -26.4 | 1.0 | 2.4 | 0.7
O=C(NCc1cccs1)c1cc(-c2ccccc2)nc2ccccc12 | 3.5 | 8.5 | -14.8 | -0.2 | nt | -1.4
Cc1ccccc1N=CC1=C(O)c2ccccc2C1=O | -1.4 | 46.3* | -0.9 | -0.3 | -3.8 | -3.7
Cc1ccc(NC(=O)c2sc3nc(N4CCOCC4)c4c(c3c2N)CC(C)(C)OC4)cc1 | -14.3 | 8.7 | 0.3 | i | -1.4 | 3.0
Cn1c2ccccc2c2cc(C(=O)NNS(=O)(=O)c3ccc(F)cc3)sc21 | 6.9 | 34.3* | -9.4 | i | -0.6 | 23.4
Cc1cc(N2CCC(C)CC2)nc(-c2ccccc2O)n1 | 3.7 | 37.7* | 2.4 | 0.3 | -0.7 | 7.1
COc1cc(Br)c(C2C(C#N)=C(N)Oc3n[nH]c(-c4cccnc4)c32)cc1OC (configuration not stated) | 56.5* | -4.8 | -4.2 | -0.3 | 2.3 | -5.0
CCOC(=O)c1cc2c(=O)n3ccccc3nc2n(CCCOC)c1=NC(=O)c1ccncc1 | -95.8 | 17.3 | 3.2 | i | 1.8 | +
S=c1[nH]nc(-c2ccc3ccccc3n2)o1 | -1.5 | 38.1* | -1.2 | i | 5.2 | 3.4
COc1ccc(-c2cc(-c3ccc(OC)cc3)nc(-c3ccc4c(c3)NC(=O)CO4)c2)cc1 | -0.4 | 31.5* | -2.0 | i | 0.7 | 1.1
O=C(Cn1cc(COc2c(F)c(F)c(Br)c(F)c2F)nn1)c1ccc(O)cc1 | nt | 31.1* | nt | -0.6 | nt | 0.2
Cc1ccc(N(CC(=O)NCc2ccco2)C(=O)CNS(=O)(=O)c2ccccc2)c(C)c1 | -2.4 | -8.1 | 11.1 | -0.5 | -4.8 | -2.7
O=C(O)c1cccc(NS(=O)(=O)c2ccc3c(c2)C(=O)c2ccccc2C3=O)c1 | 27.2 | 16.5 | 3.6 | -0.1 | 2.6 | 5.6
N#Cc1nc(-c2cccc(Cl)c2)oc1N1CCC(C(N)=O)CC1 | -2.2 | 5.7 | 6.5 | i | 2.4 | +
Cc1cc(NC(=O)Cn2cnc3sccc3c2=O)no1 | nt | 7.9 | -3.2 | -2.9 | 0.0 | -0.9
